Reference: article PMC9911399, “Two distinct binding modes provide the RNA-binding protein RbFox with extraordinary sequence specificity”
Changes are numbered by the printed parent chain; changes in the protein carry UniProt numbers. The full ranking holds about 16,000 sequences; the median of “ka relative to ugcaugu” is about 0.096, and the highest 2% start at about 0.35. Many of the other results were omitted from the sample, so the highest values are more common in it than they were.

T1: RBFOX1 RRM RbFoxmut (Fox-RRM*) (Homo sapiens, UniProt Q9NWB1 109-208, R118D;E147R;N151S;E152T)
T1 sequence: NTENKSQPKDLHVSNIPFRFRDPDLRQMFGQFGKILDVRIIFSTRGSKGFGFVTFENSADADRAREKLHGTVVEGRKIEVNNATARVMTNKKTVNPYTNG

B1: GCAAUCG (DNA:RNA)
RNA: GGGAGACCGGAAUUCAGAUUGUCCGCAAUCGUUAAAUCCCGUCGUAGCCACCA
DNA 1: CAATCTGAATTCCGGTCTCCC
DNA 2: TGGTGGCTACGACGGGATT
B2: GCAUCCG (DNA:RNA)
RNA: B1 RNA with A28U, U29C
DNA 1: CAATCTGAATTCCGGTCTCCC
DNA 2: TGGTGGCTACGACGGGATT
B3: GCAUCAC (DNA:RNA)
RNA: B1 RNA with A28U, U29C, C30A, G31C
DNA 1: CAATCTGAATTCCGGTCTCCC
DNA 2: TGGTGGCTACGACGGGATT
B4: GCAUCUG (DNA:RNA)
RNA: B1 RNA with A28U, U29C, C30U
DNA 1: CAATCTGAATTCCGGTCTCCC
DNA 2: TGGTGGCTACGACGGGATT
B5: GCAUCAA (DNA:RNA)
RNA: B1 RNA with A28U, U29C, C30A, G31A
DNA 1: CAATCTGAATTCCGGTCTCCC
DNA 2: TGGTGGCTACGACGGGATT
B6: GAAUCGG (DNA:RNA)
RNA: B1 RNA with C26A, A28U, U29C, C30G
DNA 1: CAATCTGAATTCCGGTCTCCC
DNA 2: TGGTGGCTACGACGGGATT
B7: GCAUCGG (DNA:RNA)
RNA: B1 RNA with A28U, U29C, C30G
DNA 1: CAATCTGAATTCCGGTCTCCC
DNA 2: TGGTGGCTACGACGGGATT
B8: GCAUCAG (DNA:RNA)
RNA: B1 RNA with A28U, U29C, C30A
DNA 1: CAATCTGAATTCCGGTCTCCC
DNA 2: TGGTGGCTACGACGGGATT
B9: GCAUCGC (DNA:RNA)
RNA: B1 RNA with A28U, U29C, C30G, G31C
DNA 1: CAATCTGAATTCCGGTCTCCC
DNA 2: TGGTGGCTACGACGGGATT
B10: GCACCGC (DNA:RNA)
RNA: B1 RNA with A28C, U29C, C30G, G31C
DNA 1: CAATCTGAATTCCGGTCTCCC
DNA 2: TGGTGGCTACGACGGGATT
B11: CGCAUCG (DNA:RNA)
RNA: B1 RNA with G25C, C26G, A27C
DNA 1: CAATCTGAATTCCGGTCTCCC
DNA 2: TGGTGGCTACGACGGGATT
B12: GCACCGG (DNA:RNA)
RNA: B1 RNA with A28C, U29C, C30G
DNA 1: CAATCTGAATTCCGGTCTCCC
DNA 2: TGGTGGCTACGACGGGATT
B13: AGAGCGA (DNA:RNA)
RNA: B1 RNA with G25A, C26G, A28G, U29C, C30G, G31A
DNA 1: CAATCTGAATTCCGGTCTCCC
DNA 2: TGGTGGCTACGACGGGATT
B14: CCCUUUC (DNA:RNA)
RNA: B1 RNA with G25C, A27C, A28U, C30U, G31C
DNA 1: CAATCTGAATTCCGGTCTCCC
DNA 2: TGGTGGCTACGACGGGATT
B15: UACGGGG (DNA:RNA)
RNA: B1 RNA with G25U, C26A, A27C, A28G, U29G, C30G
DNA 1: CAATCTGAATTCCGGTCTCCC
DNA 2: TGGTGGCTACGACGGGATT
B16: CCGCCGG (DNA:RNA)
RNA: B1 RNA with G25C, A27G, A28C, U29C, C30G
DNA 1: CAATCTGAATTCCGGTCTCCC
DNA 2: TGGTGGCTACGACGGGATT
B17: AGGCCUA (DNA:RNA)
RNA: GGGAGACCGGAAUUCAGAUUGUCCAGGCCUAUUAAAUCCCGUCGUAGCCACCA
DNA 1: CAATCTGAATTCCGGTCTCCC
DNA 2: TGGTGGCTACGACGGGATT
B18: AGAGUUC (DNA:RNA)
RNA: B17 RNA with G27A, C28G, C29U, A31C
DNA 1: CAATCTGAATTCCGGTCTCCC
DNA 2: TGGTGGCTACGACGGGATT
B19: GCGAGUG (DNA:RNA)
RNA: B1 RNA with A27G, U29G, C30U
DNA 1: CAATCTGAATTCCGGTCTCCC
DNA 2: TGGTGGCTACGACGGGATT
B20: AGCAUCG (DNA:RNA)
RNA: B1 RNA with G25A, C26G, A27C
DNA 1: CAATCTGAATTCCGGTCTCCC
DNA 2: TGGTGGCTACGACGGGATT
B21: AGCAUCC (DNA:RNA)
RNA: B1 RNA with G25A, C26G, A27C, G31C
DNA 1: CAATCTGAATTCCGGTCTCCC
DNA 2: TGGTGGCTACGACGGGATT
B22: GCAUCGU (DNA:RNA)
RNA: B1 RNA with A28U, U29C, C30G, G31U
DNA 1: CAATCTGAATTCCGGTCTCCC
DNA 2: TGGTGGCTACGACGGGATT
B23: AGCACCG (DNA:RNA)
RNA: B17 RNA with G27C, C28A, U30C, A31G
DNA 1: CAATCTGAATTCCGGTCTCCC
DNA 2: TGGTGGCTACGACGGGATT
B24: GCAUUGU (DNA:RNA)
RNA: B1 RNA with A28U, C30G, G31U
DNA 1: CAATCTGAATTCCGGTCTCCC
DNA 2: TGGTGGCTACGACGGGATT
B25: AUCCGCA (DNA:RNA)
RNA: B17 RNA with G26U, G27C, C29G, U30C
DNA 1: CAATCTGAATTCCGGTCTCCC
DNA 2: TGGTGGCTACGACGGGATT
B26: GCAUCCA (DNA:RNA)
RNA: B1 RNA with A28U, U29C, G31A
DNA 1: CAATCTGAATTCCGGTCTCCC
DNA 2: TGGTGGCTACGACGGGATT
B27: GCAUCGA (DNA:RNA)
RNA: B1 RNA with A28U, U29C, C30G, G31A
DNA 1: CAATCTGAATTCCGGTCTCCC
DNA 2: TGGTGGCTACGACGGGATT
B28: GCACCGU (DNA:RNA)
RNA: B1 RNA with A28C, U29C, C30G, G31U
DNA 1: CAATCTGAATTCCGGTCTCCC
DNA 2: TGGTGGCTACGACGGGATT

The binders below were run against T1, RBFOX1 RRM RbFoxmut (Fox-RRM*) (assay: EMSA; HiTS-Eq, 1 nM pool, 10 min; buffer printed only for the single-RNA assays: 10 mM Tris pH 7.5, 150 mM NaCl, 3.4 mM EDTA, 0.001% NP-40, 30 C). Details: tags: His6 N-terminal (pET28a); label: 5' 32P.
Outline: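 Purified RbFox RRM, wild type or mutant, was incubated for 10 min in 50 µL with 1 nM of a 5′-radiolabelled RNA pool carrying 7 randomized nucleotides, whose flanks were annealed to DNA oligonucleotides, over a series of increasing protein concentrations. Unbound RNA was resolved on 8% native PAGE, cut out, reverse-transcribed, barcoded by PCR and sequenced on an Illumina HiSeq 2500. Relative association constants were derived from changes in read counts for each RNA species versus the control reaction and normalised to the cognate motif.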

Binder	binding signal
B1	0.0721 KA relative to UGCAUGU
B2	0.351 KA relative to UGCAUGU
B3	0.293 KA relative to UGCAUGU
B4	0.264 KA relative to UGCAUGU
B5	0.323 KA relative to UGCAUGU
B6	0.186 KA relative to UGCAUGU
B7	0.454 KA relative to UGCAUGU
B8	0.382 KA relative to UGCAUGU
B9	0.443 KA relative to UGCAUGU
B10	0.139 KA relative to UGCAUGU
B11	0.625 KA relative to UGCAUGU
B12	0.102 KA relative to UGCAUGU
B13	0.0748 KA relative to UGCAUGU
B14	0.0564 KA relative to UGCAUGU
B15	0.0585 KA relative to UGCAUGU
B16	0.0808 KA relative to UGCAUGU
B17	0.0817 KA relative to UGCAUGU
B18	0.0781 KA relative to UGCAUGU
B19	0.184 KA relative to UGCAUGU
B20	0.437 KA relative to UGCAUGU
B21	0.237 KA relative to UGCAUGU
B22	0.578 KA relative to UGCAUGU
B23	0.104 KA relative to UGCAUGU
B24	0.228 KA relative to UGCAUGU
B25	0.167 KA relative to UGCAUGU
B26	0.338 KA relative to UGCAUGU
B27	0.675 KA relative to UGCAUGU
B28	0.172 KA relative to UGCAUGU
